Legend:
Experiment in all cases: PBM binding z-score (relative to random genomic background probes); higher = stronger binding; sequences stand for … in GC…GCGATTGACAGCGTAGAATGAAGG
[1] = test system: PPARg:RXRa DBDmut IVT, anti-RXR (DBD mutation: RXRa K156A/R161A, NR concentration 270 nM, RXRa partner concentration 90 nM)
Summary of the method: (§1)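 Binding buffer was PBS pH 7.4 with 2% milk, 0.02% Triton X-100, 1 mM DTT, 0.2 mg/mL BSA and 0.4 mg/ml salmon testes DNA. In it, ligand-free nuclear receptor dimers were incubated 1 h on custom Agilent 4×180K protein-binding microarrays carrying double-stranded probes. Antibodies against each partner (one per run) detected binding, and z-scores were calculated against random background probes after regression normalization of scanned fluorescence.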

[2] = test system: PPARg:RXRa IVT, anti-PPARg (NR concentration 270 nM, RXRa partner concentration 90 nM)
Summary of the method: as §1

[3] = test system: PPARg DBDmut:RXRa IVT, anti-PPARg (DBD mutation: PPARg1 K132A/R137A, NR concentration 270 nM, RXRa partner concentration 90 nM)
Summary of the method: as §1

[4] = test system: PPARg DBDmut IVT, anti-PPARg (DBD mutation: PPARg1 K132A/R137A, NR concentration 270 nM)
Summary of the method: as §1

[5] = test system: PPARg homodimer (NR concentration 180 nM)
Summary of the method: as §1

[6] = test system: PXR:RXRa (NR concentration 270 nM, RXRa partner concentration 90 nM)
Summary of the method: as §1

[7] = test system: PXR homodimer (NR concentration 270 nM)
Summary of the method: as §1

[8] = test system: RARa:RXR (NR concentration 270 nM, RXRa partner concentration 90 nM)
Summary of the method: as §1

[9] = test system: RARa homodimer (NR concentration 270 nM)
Summary of the method: as §1

[10] = test system: RARb:RXRa (NR concentration 270 nM, RXRa partner concentration 90 nM)
Summary of the method: as §1

Row | Sequence | PBM binding z-score [1] | PBM binding z-score [2] | PBM binding z-score [3] | PBM binding z-score [4] | PBM binding z-score [5] | PBM binding z-score [6] | PBM binding z-score [7] | PBM binding z-score [8] | PBM binding z-score [9] | PBM binding z-score [10]
1 | CCTTACGGGTAACTGACAGGTTATAGCATTTGGA | 1.03 | 0.095 | -0.022 | -0.575 | 0.529 | 0.109 | -0.252 | 0.585 | 0.214 | 0.274
2 | CGTCCAGGGTCAAAGGTCAGTGAAGAGATGACGG | 2.45 | 5.28 | 0.657 | 0.0677 | 3.17 | 6.94 | 0.868 | 8.37 | 1.58 | 5.63
3 | CAGCCTAGGTCAGGGACAGTATAGGAGGAACGTT | 1.29 | 1.68 | -0.599 | -0.73 | 0.801 | 0.546 | -0.219 | 1.22 | 0.00135 | 3.4
4 | CCTCGCAGGACAACAGGAGGTCAGAGCTGCCAGA | -0.0217 | 0.0775 | -0.749 | -0.93 | 1.52 | 1.89 | 0.261 | 2.26 | -0.0612 | 2.28
5 | ATACCAAGCTGATCGTGAGGTCGTTGATACTAAC | -0.185 | 0.0581 | 0.404 | 0.536 | 0.45 | 1.49 | 1.06 | 1.26 | 0.317 | 0.454
6 | ATCGCTAGGTAAGACTCAGTTCAGTGAAGAACGC | -0.311 | -0.264 | -0.423 | -0.364 | -0.443 | 0.322 | 0.471 | -0.577 | -0.519 | -0.283
7 | TCTGCTAGGACAGTTGGTCAGCTAACGAGCTGCC | 0.464 | 0.0709 | -0.543 | -0.756 | -1.29 | -0.745 | -1.05 | -0.557 | -1.03 | 0.346
8 | GCGACTGGGGCACCAGCAGGTTACCATAACTTAA | 4.23 | 4.22 | -0.601 | -0.596 | -0.202 | 0.0556 | -0.64 | 0.555 | -0.588 | 1.05
9 | ATCTCTAGGTAACAAAGTTCAGTGAATGCCGAAC | 3.03 | 3.03 | 1.17 | 0.837 | 1.24 | 2.36 | 2.09 | 1.61 | 0.834 | 2.4
10 | AGTCAAAGTTCATCTAGGTAACGTGAGATATGCT | 1.17 | 3.86 | 1.73 | 0.803 | 2.99 | 5.36 | 7.67 | 3.82 | 1.48 | 4.96
11 | TCGAGTAGGATAGTCGGGGCATTCAGCCAACATA | 0.456 | -0.749 | -1.74 | -1.22 | -0.949 | -0.303 | -0.615 | -0.363 | -0.838 | -0.448
12 | CGAACTAGATCAGAACAGGACAGTGAAGGATGAT | 0.901 | 0.144 | 0.0731 | 0.309 | 0.437 | -0.412 | 0.0691 | -0.383 | 0.626 | -0.179
13 | TCTATTAGTTGATTTGGGCAACCGAAACAGCGGA | 2.03 | 0.616 | 1.09 | 1.16 | 0.506 | 0.543 | 0.421 | 0.432 | 0.567 | 0.368
14 | GATACAGGCTCAAGGCCAGAGTACGCGTATTGAT | -0.731 | -0.511 | -0.646 | -1.16 | -1.02 | -0.534 | 0.0448 | -0.806 | -0.764 | -0.0838
15 | ATCTCTAGGTAACAGGTTCAGTGAAAGAGAGGAC | 3.85 | 3.15 | 1.83 | 1.35 | 1.4 | 0.871 | 1.43 | 0.854 | 0.973 | 0.893
16 | CCGAGTAGGTTATGGGGCTTTCAGGCAACGGTGA | 3.12 | 2.84 | -0.365 | -0.667 | 0.638 | -0.191 | -0.0344 | -0.019 | 0.153 | 0.525
17 | ATATGTAGGTTACAGCCGGGTCATTCAGGCTATG | 7.69 | 7.35 | 1.69 | 1.39 | 1.97 | 3.43 | 1.66 | 3.51 | 0.487 | 2.26
18 | GCATATAGGTCATACAAGGTGAAAGTCCGATTGT | 6.81 | 7.41 | 3.79 | 2.08 | 2.85 | 4.68 | 0.812 | 4.41 | 1.09 | 4.29
19 | CAAACTATGTCAAGGTCAAAGTCGGTTTGTGCCA | 5.27 | 4.71 | 0.328 | 0.339 | 2.4 | 5 | 3.33 | 4.46 | 1.69 | 4.25

Row | Sequence | PBM binding z-score [1] | PBM binding z-score [2] | PBM binding z-score [3] | PBM binding z-score [4] | PBM binding z-score [5] | PBM binding z-score [6] | PBM binding z-score [7] | PBM binding z-score [8] | PBM binding z-score [9] | PBM binding z-score [10]
20 | ATATCTAGGTAACCAAGTTCAGTGAATGCCGAAC | 6.87 | 6.81 | 1.28 | 1.43 | 1.06 | 2.01 | 1.85 | 0.933 | 0.953 | 1.39
21 | AATACAGGGTCATCGTAGGCCAGCGTACGCACAG | 2.7 | 4.3 | 1.13 | 2.04 | 1.67 | 4.77 | 0.406 | 4.77 | 0.478 | 4.55
22 | TTACCAGGGTGAGCTGAGGTCGTTGATCCAACTC | 0.596 | 1.4 | -1.02 | -0.726 | 0.323 | 5.42 | 0.925 | 2.13 | -0.657 | 1.24
23 | ATCTCTAGGTAACAAGTACAGTGAAAGAGAGGAC | 2.78 | 2.91 | 1.63 | 0.83 | 0.76 | 0.221 | 0.657 | 0.485 | 1.28 | 0.624
24 | CAAACTAGGTCACGAAAGCTCAAAGTCGAATGAC | 8.36 | 8.78 | 1.59 | 1.7 | 2.09 | 2.01 | -0.0695 | 2.59 | 0.726 | 4.42
25 | CCTCGGAGGACAACAAGAGGTCAGAGCTGCCAGA | -0.155 | 0.669 | -1.24 | -1.03 | 1.86 | 3.04 | 0.241 | 3.4 | 0.861 | 3.18
26 | CCTACTGGCCCAAGGTCATTGATCAGTCAAAGCA | -0.104 | 1.17 | -0.998 | -0.271 | 2.64 | 3.52 | 1.68 | 3.36 | 0.651 | 3.4
27 | CTACCAAGGTGAACAAGGTCATTGATTACTATTC | 3.07 | 4.07 | 0.536 | 0.17 | 2.29 | 4.92 | 6.61 | 4.44 | 1.19 | 3.53
28 | CAAACTAGGTCAACAGGTCAAAGTCCGCTTCCCG | 8.61 | 8.71 | 4.74 | 3.76 | 4.14 | 4.32 | 1.23 | 5.98 | 3.05 | 4.81
29 | AGAACGAGGGCACGTTGAGTTGATAGCAGAGTAG | 3.79 | 3.75 | 0.741 | -0.039 | 0.701 | 1.33 | 0.471 | 0.629 | -0.287 | 2.42
30 | ACTAGCAGGCTAAGGGTCACTCAAGATTAGTCCG | 0.414 | 3.12 | 0.0604 | -0.126 | 1.94 | 3.45 | -0.319 | 4.56 | 0.291 | 3.47
31 | TCTCGGAGGACACGAAGGTCATAGCTTTCCAGAG | 1.58 | 1.77 | -0.131 | -1.04 | 1.95 | 3.8 | 3.5 | 3.59 | 0.346 | 3.62
32 | TGTCACAGTTCAAAGGTAACGTAAGTATCCACAC | 0.227 | 2.78 | 1.49 | 1.01 | 0.48 | 3.67 | 0.969 | 4.07 | -0.272 | 2.88
33 | CCTTACGGGTCACTCCAGGTAATAGCATCGGAGT | 2.28 | 3.72 | 0.64 | 0.618 | 2.25 | 3.63 | 0.169 | 3.88 | 0.163 | 3.72
34 | TCTAGTTGGACACGGAGGTCACACACGACGGGTA | 1.98 | 2.33 | 0.713 | 0.0839 | 2.38 | 4.16 | 1.05 | 4.39 | 1.25 | 3.45
35 | ATCGAAAGGTCTACGAGGTGAGTATACACCGTTT | -0.371 | 1.17 | 0.797 | 0.317 | 0.182 | 0.409 | 0.194 | 1.17 | 0.434 | 1.81
36 | ACTAGCAGGCCAAGTTTGGGTCATTCAAACAAAG | 0.974 | 1.1 | -0.68 | -0.939 | 0.745 | 1.08 | -0.0146 | 1.73 | -0.276 | 1.69
37 | TAGCCTAGGTCATTAGGCCAGTATAGTACGCATC | 2.12 | 3.88 | 0.301 | -0.52 | 1.19 | 0.87 | -0.114 | 1.79 | 0.0486 | 3.24
38 | ATCGAAAGGTCGACGAGGGGAGTATACACCGTTT | 0.481 | 1.64 | 1.34 | 0.0319 | 1.49 | 2.39 | 0.488 | 3.37 | 0.328 | 3.74

Reference: the supplement of paper PMC6555819
